Results from PubChem BioAssay AID1159580 (chemical genetic matrix, 2015).
Screen size: about 5,500 compounds; about 2,000 (36%) were called active. Another 18% or so got no clear call; they are omitted. Rule as the data show it: active = normalized growth mostly below about 0.91 (no sharp cut-off); inconclusive = no clear call, values can overlap the other calls; inactive = mostly above about 0.92. This is one part of the list.

Experiment: chemical genetic growth profiling, strain panel (AID 1159580);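 also: tested at 20 µM; growth read once vehicle control cultures reached saturation at 30 °C; 1 = growth at the plate median or of vehicle wells; lower values mean less growth of the strain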
Details: growth OD

Measured: normalized growth

Nc1ccc(S(=O)(=O)Nc2cnc3ccccc3n2)cc1
inactive: S. cerevisiae deletion strains, locus YJR075W, strain HOC1, stronger effect = lower value 0.982 | S. cerevisiae deletion strains, locus YKL009W, strain mrt4, stronger effect = lower value 0.971 | S. cerevisiae deletion strains, locus YKL068W, stronger effect = lower value 0.985 | S. cerevisiae deletion strains, locus YKL085W, strain MDH1 (second series), stronger effect = lower value 0.98 | S. cerevisiae deletion strains, locus YKL085W, strain MDH1, stronger effect = lower value 0.98 | S. cerevisiae deletion strains, locus YKL160W, strain elf1, stronger effect = lower value 1.01 | S. cerevisiae deletion strains, locus YKL190W, strain CNB1, stronger effect = lower value 0.976 | S. cerevisiae deletion strains, locus YKR001C, strain vps1, stronger effect = lower value 0.969 | S. cerevisiae deletion strains, locus YKR026C, strain gcn3, stronger effect = lower value 1.02 | S. cerevisiae deletion strains, locus YKR091W, strain srl3, stronger effect = lower value 1.01 | S. cerevisiae deletion strains, locus YLL001W, strain dnm1, stronger effect = lower value 1.02 | S. cerevisiae deletion strains, locus YLL026W, stronger effect = lower value 1.01 | S. cerevisiae deletion strains, locus YLL041C, strain sdh2, stronger effect = lower value 1 | S. cerevisiae deletion strains, locus YLR027C, strain aat2, stronger effect = lower value 1.01 | S. cerevisiae deletion strains, locus YLR039C, strain RIC1, stronger effect = lower value 0.959 | S. cerevisiae deletion strains, locus YLR058C, strain SHM2, stronger effect = lower value 0.971 | S. cerevisiae deletion strains, locus YLR102C, strain apc9, stronger effect = lower value 0.992 | S. cerevisiae deletion strains, locus YLR113W, strain HOG1, stronger effect = lower value 0.967 | S. cerevisiae deletion strains, locus YLR221C, strain rsa3, stronger effect = lower value 0.995 | S. cerevisiae deletion strains, locus YLR258W, strain gsy2, stronger effect = lower value 1.01 | S. cerevisiae deletion strains, locus YLR262C, strain YPT6 (second series), stronger effect = lower value 1.02 | S. cerevisiae deletion strains, locus YLR262C, strain YPT6, stronger effect = lower value 0.964 | S. cerevisiae deletion strains, locus YLR268W, strain sec22, stronger effect = lower value 0.904 | S. cerevisiae deletion strains, locus YLR320W, strain mms22, stronger effect = lower value 1.01 | S. cerevisiae deletion strains, locus YLR330W, strain CHS5, stronger effect = lower value 0.995 | S. cerevisiae deletion strains, locus YLR342W, strain FKS1 (second series), stronger effect = lower value 1.02 | S. cerevisiae deletion strains, locus YLR342W, strain FKS1, stronger effect = lower value 1.01 | S. cerevisiae deletion strains, locus YLR357W, strain rsc2, stronger effect = lower value 0.995 | S. cerevisiae deletion strains, locus YLR370C, strain arc18, stronger effect = lower value 1.03 | S. cerevisiae deletion strains, locus YLR371W, strain rom2, stronger effect = lower value 0.984 | S. cerevisiae deletion strains, locus YLR384C, strain iki3, stronger effect = lower value 1.01 | S. cerevisiae deletion strains, locus YLR418C, strain cdc73, stronger effect = lower value 0.979 | S. cerevisiae deletion strains, locus YML016C, strain PPZ1, stronger effect = lower value 0.996 | S. cerevisiae deletion strains, locus YML032C, strain rad52, stronger effect = lower value 0.979 | S. cerevisiae deletion strains, locus YML120C, strain ndi1, stronger effect = lower value 1.02 | S. cerevisiae deletion strains, locus YML124C, strain tub3, stronger effect = lower value 0.978 | S. cerevisiae deletion strains, locus YMR058W, strain fet3, stronger effect = lower value 1.02 | S. cerevisiae deletion strains, locus YMR078C, strain ctf18, stronger effect = lower value 0.974 | S. cerevisiae deletion strains, locus YMR125W, strain sto1, stronger effect = lower value 1.03 | S. cerevisiae deletion strains, locus YMR129W, stronger effect = lower value 1.02 | S. cerevisiae deletion strains, locus YMR205C, strain PFK2, stronger effect = lower value 1.02 | S. cerevisiae deletion strains, locus YMR223W, strain ubp8, stronger effect = lower value 1 | S. cerevisiae deletion strains, locus YMR231W, strain pep5, stronger effect = lower value 1.01 | S. cerevisiae deletion strains, locus YMR263W, strain SAP30, stronger effect = lower value 0.978 | S. cerevisiae deletion strains, locus YMR307W, strain GAS1, stronger effect = lower value 1.1 | S. cerevisiae deletion strains, locus YNL067W, strain RPL9B, stronger effect = lower value 0.977 | S. cerevisiae deletion strains, locus YNL071W, strain lat1, stronger effect = lower value 1.02 | S. cerevisiae deletion strains, locus YNL153C, strain GIM3, stronger effect = lower value 0.962 | S. cerevisiae deletion strains, locus YNL183C, strain NPR1, stronger effect = lower value 0.921 | S. cerevisiae deletion strains, locus YNL209W, strain ssb2, stronger effect = lower value 1.02 | S. cerevisiae deletion strains, locus YNL233W, strain BNI4, stronger effect = lower value 0.984 | S. cerevisiae deletion strains, locus YNL248C, strain rpa49, stronger effect = lower value 1.02 | S. cerevisiae deletion strains, locus YNL250W, strain rad50, stronger effect = lower value 0.98 | S. cerevisiae deletion strains, locus YNL271C, strain bni1, stronger effect = lower value 0.985 | S. cerevisiae deletion strains, locus YNL298W, strain CLA4, stronger effect = lower value 0.988 | S. cerevisiae deletion strains, locus YNL307C, strain MCK1, stronger effect = lower value 0.983 | S. cerevisiae deletion strains, locus YNL322C, strain KRE1 (second series), stronger effect = lower value 0.997 | S. cerevisiae deletion strains, locus YNL322C, strain KRE1, stronger effect = lower value 0.992 | S. cerevisiae deletion strains, locus YNR049C, strain mso1, stronger effect = lower value 1.01 | S. cerevisiae deletion strains, locus YNR052C, strain pop2, stronger effect = lower value 0.987 | S. cerevisiae deletion strains, locus YOL006C, strain TOP1, stronger effect = lower value 0.997 | S. cerevisiae deletion strains, locus YOL012C, strain htz1 1.64 | S. cerevisiae deletion strains, locus YOL147C, strain pex11, stronger effect = lower value 0.988 | S. cerevisiae deletion strains, locus YOR001W, strain rrp6, stronger effect = lower value 1.02 | S. cerevisiae deletion strains, locus YOR061W, strain CKA2, stronger effect = lower value 0.961 | S. cerevisiae deletion strains, locus YOR069W, strain VPS5, stronger effect = lower value 0.995 | S. cerevisiae deletion strains, locus YOR070C, strain gyp1, stronger effect = lower value 1.01 | S. cerevisiae deletion strains, locus YOR080W, strain dia2, stronger effect = lower value 1.02 | S. cerevisiae deletion strains, locus YOR083W, strain WHI5, stronger effect = lower value 0.99 | S. cerevisiae deletion strains, locus YOR106W, strain vam3, stronger effect = lower value 1.03 | S. cerevisiae deletion strains, locus YOR136W, strain idh2, stronger effect = lower value 0.98 | S. cerevisiae deletion strains, locus YOR144C, strain elg1, stronger effect = lower value 0.977 | S. cerevisiae deletion strains, locus YOR184W, strain ser1, stronger effect = lower value 0.98 | S. cerevisiae deletion strains, locus YOR231W, strain MKK1, stronger effect = lower value 0.975 | S. cerevisiae deletion strains, locus YOR265W, strain rbl2, stronger effect = lower value 1.01 | S. cerevisiae deletion strains, locus YOR270C, strain vph1, stronger effect = lower value 1.02 | S. cerevisiae deletion strains, locus YOR290C, strain snf2, stronger effect = lower value 0.998 | S. cerevisiae deletion strains, locus YOR316C, strain cot1, stronger effect = lower value 0.969 | S. cerevisiae deletion strains, locus YPL051W, strain arl3, stronger effect = lower value 1 | S. cerevisiae deletion strains, locus YPL055C, strain LGE1, stronger effect = lower value 0.94 | S. cerevisiae deletion strains, locus YPL078C, strain atp4, stronger effect = lower value 1.02 | S. cerevisiae deletion strains, locus YPL106C, strain sse1, stronger effect = lower value 1.03 | S. cerevisiae deletion strains, locus YPL240C, strain hsp82, stronger effect = lower value 1.02 | S. cerevisiae deletion strains, locus YPL256C, strain CLN2, stronger effect = lower value 0.96 | S. cerevisiae deletion strains, locus YPR119W, strain clb2, stronger effect = lower value 0.986 | S. cerevisiae deletion strains, locus YPR141C, strain kar3, stronger effect = lower value 0.972 | S. cerevisiae deletion strains, locus YPR163C, strain tif3, stronger effect = lower value 0.989 | S. cerevisiae deletion strains, locus YPR167C, strain met16, stronger effect = lower value 0.987 | S. cerevisiae deletion strains, strain wtn01, stronger effect = lower value 0.991 | S. cerevisiae strains, strain wild type, stronger effect = lower value 0.986
